This is an account of results in PubChem BioAssay AID624169 (The Scripps Research Institute Molecular Screening Center, 2012).

“And” between values parts separate entries of the source, which are not always exact repeats. Equal entries are not always repeated. The whole screen tested about 360,000 compounds, of which about 2,400 (0.67%) were called active. Only a selection was taken, and actives are over-represented in it overall. Values without a mark were called inactive.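 How the source made its calls: active means activation above a run cutoff, the mean activation of all tested compounds plus 3 SD (cut at about 14% in these data); inactive means the rest.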

The target in this experiment is 5-hydroxytryptamine receptor 2A (Mus musculus) (UniProt P35363). In words: activation of mouse 5-HT2A receptor – cell-based, luminescence, primary screen (AID 624169).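 Further: 0% = plate median of compound wells and 100% = 30 µM serotonin.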 Particulars: CHO-K1 mHTR2A beta-arrestin complementation, at 7.6 µM, active compounds read high, percent of 30 µM serotonin response.
5-hydroxytryptamine receptor 2A (Mus musculus), sequence (P35363 whole entry, looked up): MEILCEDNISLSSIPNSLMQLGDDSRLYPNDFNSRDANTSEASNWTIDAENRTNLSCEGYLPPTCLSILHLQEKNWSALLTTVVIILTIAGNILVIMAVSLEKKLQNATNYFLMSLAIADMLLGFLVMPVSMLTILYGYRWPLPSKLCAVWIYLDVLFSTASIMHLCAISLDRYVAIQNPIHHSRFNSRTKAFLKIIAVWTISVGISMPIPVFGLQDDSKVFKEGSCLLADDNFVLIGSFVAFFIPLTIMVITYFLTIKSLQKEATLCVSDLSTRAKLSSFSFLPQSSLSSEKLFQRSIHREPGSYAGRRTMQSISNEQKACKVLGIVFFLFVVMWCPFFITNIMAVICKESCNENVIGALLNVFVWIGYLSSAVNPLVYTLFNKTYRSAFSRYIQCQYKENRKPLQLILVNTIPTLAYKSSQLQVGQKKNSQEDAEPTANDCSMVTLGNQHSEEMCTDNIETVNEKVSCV
For `Cc1ccc(/C=C/C(=O)OCC(=O)NCc2ccc(Cl)cc2)o1`, the activation is -2.51%.

In the case of `Cc1cc(C)cc(NC(=O)COc2coc(CN3CCN(c4ccccc4)CC3)cc2=O)c1`, the activation is 6.93%.

As for `CCOC(=O)N1CCC(Nc2c(NCCCN3CCN(c4ccc(OC)cc4)CC3)c(=O)c2=O)CC1`, the activation was 4.04%.

For `CC(=O)Nc1ccc(C(=O)N(C2=NC(C)CS2)c2ccc(Cl)cc2)cc1` (stereo unspecified), the activation was -3.34%.

As for `CC(=O)c1c(C)n([O-])c2ccccc2[n+]1=O`, the activation is 4.16%.

On to `O=C(NNS(=O)(=O)c1ccccc1C(F)(F)F)c1cc2ncc(C(F)(F)F)cc2s1`, for which the activation is 2.01%.

Take `CCCCCC(O)(CCN1CCCCC1)c1ccccc1` (stereo unspecified): the activation was -1.22%.

For `CS(=O)(=O)c1ccc(Cl)c(NC(=O)COC(=O)c2cccc(S(=O)(=O)N3CCCC3)c2)c1`, the activation was -2.1%.

Turning to `COC(=O)c1ccc2nc(-c3cccc(Br)c3)c(Cc3ccc(OC)cc3C)n2c1`, the activation is -0.25%.

With `CCCOc1ccc(Cc2c(O)nc(N)[nH]c2=O)cc1C`, the activation is 2.5%.

For `Cc1ccc(CN2CC(N3CCC(Cc4ccccc4)CC3)CS2(=O)=O)cc1` (stereo unspecified), the activation was -4.23%.

As to `COc1ccc(C(C)=O)cc1COC(=O)Cn1cnc2ccccc2c1=O`, the activation is 16.5% (active).

On to `Cc1cccnc1C(NC(=O)C1CCN(Cc2ccc(Cl)c(Cl)c2)CC1)c1ccc(Cl)cc1` (stereo unspecified), for which the activation is 16.4% (active).

Turning to `CCOP(=O)(OCC)C(Nc1ccc([N+](=O)[O-])cc1)c1ccc(Cl)cc1` (stereo unspecified), the activation is -5.36%.

For the compound `O=C(NNc1cc(Cl)cc(Cl)c1)c1c(F)cccc1Cl`, the activation is 1.49%.

Consider `COc1ccc(NS(=O)(=O)c2cc(NC(=O)CC(=O)c3ccc([N+](=O)[O-])cc3)ccc2C)cc1`, for which the activation was -2.57%.

In the case of `COC(=O)c1ccccc1OCC(=O)N1CCN(c2ccc(Cl)cc2)CC1`, the activation is 3.93%.

Regarding `C=CCn1c(CCNC(=O)c2cccs2)n[nH]c1=S`, the activation was 4%.

As for `CCOC(=O)c1ccc(NC(=O)Cn2cnc3cc(C)c(C)cc32)cc1`, the activation was 17.4% (active).

Take `Cc1ccc(S(=O)(=O)N2CCN(c3ncnc4ccccc34)CC2)cc1`: the activation was 16.6% (active).

In the case of `Cc1cccc(N2CC(C)Cn3c2nc2c3c(=O)n(CC(=O)OCc3ccccc3)c(=O)n2C)c1` (stereo unspecified), the activation is 0.76%.

On to `CCc1ccc2nc(Nc3ncc(C(C)=O)c(C)n3)nc(C)c2c1`, for which the activation was -1.39%.

With `CC1C(C)N(C(=O)CCl)c2ccccc2N1C(=O)CCl` (stereo unspecified), the activation is -1.04%.

Take `CC(C(=O)N(C)CC(=O)Nc1ccccc1C(F)(F)F)N1C(=O)c2ccccc2C1=O` (stereo unspecified): the activation is -1.36%.

As for `Cc1oc2cc(Br)c(O)c(Br)c2c1C(=O)c1ccccc1`, the activation was 16% (active).

Regarding `NCCCC[C@@H]1NC(=O)[C@H](CCC(=O)O)NC(=O)c2cc([N+](=O)[O-])cc(I)c2NCC[C@@H](C(N)=O)NC1=O`, the activation is -1.82%.

For the compound `O=C(c1ccncc1)N1CCN(c2ccc3ccccc3n2)CC1`, the activation is 25.6% (active).

Take `CC(C)(C)NC(=O)C(=O)NCc1ccncc1`: the activation was -5.23%.

On to `C=C(C)C(=O)Nc1cccc(C2=NOC3(C2)C[C@H](C(N)=O)N(C(=O)C(c2ccccc2)c2ccccc2)C3)c1` (stereo partly specified), for which the activation was 5.68%.

Regarding `CCOC(=O)c1cc(-c2ccccc2C)n(Cc2cc(C)no2)n1`, the activation is 22.5% (active).

For `COc1cc(NC(=O)C2CCN(c3cnccn3)CC2)cc(OC)c1`, the activation was -2.92%.

Consider `O=C(O)C1CC=CCC1C(=O)NCCc1ccccc1` (stereo unspecified), for which the activation is 7.31%.

For `O=C(CCS(=O)(=O)c1cccc2nsnc12)N1CCN(c2ccccc2F)CC1`, the activation was 4.25%.

`O=C(O)Cc1csc(-c2cccc(Oc3ccccc3)c2)n1`: the activation is 5.47% and 2.04%.

For the compound `O=C(C[C@H]1C[C@@H]2c3cc(NC(=O)C4CCC4)ccc3O[C@@H]2[C@H](CO)O1)NC1CCCCC1`, the activation is -0.85%.

Take `COc1ccc2c(Cl)c(-c3nnco3)sc2c1`: the activation is 15.6% (active).

Consider `O=C(Nc1cccc2cccnc12)c1ccc2sc([C@H]3C[C@H](O)[C@@H](CO)O3)nc2c1`, for which the activation was 16.7% (active).

For the compound `Cc1ccc(/C=N/NC(=S)NC2CCCCC2)o1`, the activation was 4.42%.

Regarding `OC(COc1ccc(F)cc1Cl)CN1CCc2ccccc2C1` (stereo unspecified), the activation is -18.7%.

Consider `O=C1CC(c2cccc(Cl)c2)CC(O)=C1C=Nc1ccccc1` (stereo unspecified), for which the activation is 20.8% (active).

On to `COC(=O)c1cc(N2CCNCC2)nc2ccccc12`, for which the activation is 54.9% (active).

With `CCCCNc1c(-c2cccc(Sc3ccc(OC)cc3)c2)nc2ccccn12`, the activation was 23.6% (active).

As to `Fc1cccc(Cl)c1COc1ccc(-c2nnco2)cc1`, the activation was 0.11%.

Regarding `C/C(=N\NC(=S)NC1CCCCC1)c1ccc(C)o1`, the activation was 21.6% (active).

Regarding `CCc1cc(C(c2ccccc2OC)N2CCOCC2)c(NC(=O)c2ccccc2)s1` (stereo unspecified), the activation is -2.8%.

With `Cc1ccc(C(=O)N/C(=C/c2cccs2)C(=O)NCC2CCCO2)cc1` (stereo unspecified), the activation is 6.31%.

Consider `O=C(Cc1cccs1)NCc1cccc(C(F)(F)F)c1`, for which the activation was -6.31%.

Consider `COc1ccc(CN2CCN(C(=O)CCC(=O)Nc3nnc(C(C)C)s3)CC2)cc1F`, for which the activation is 10.4%.

As for `CC1CC(=S)Nc2ccccc2N1Cc1ccccc1` (stereo unspecified), the activation is -4.32%.

As for `O=C(Nc1ccc2c(c1)[C@@H]1C[C@@H](CC(=O)N3CCCCC3)O[C@@H](CO)[C@@H]1O2)NC1CCCCC1`, the activation was 15.4% (active).

`CSc1ncnc2c1ncn2CCCNCC(C)c1ccccc1` (stereo unspecified): the activation is -3.42%.

For `O=C(OCC(=O)N1CCN(C(=O)c2ccco2)CC1)c1c(Cl)cccc1Cl`, the activation was -3.04%.

For `Cc1csc2ncc(C(=O)N(Cc3ccccc3)c3ccccn3)c(=O)n12`, the activation was 0.53%.

Regarding `O=C(c1cc2ccccc2o1)N1CCN(Cc2ccccc2)CC1`, the activation was -4.53%.

As to `CCCOc1ccc(CNC(=O)C2CCN(c3nn4c(=O)cc(C)nc4s3)CC2)cc1`, the activation is 11%.

As for `CCCCNS(=O)(=O)c1ccc2nc(SCC(=O)Nc3cc(C)cc(C)c3)[nH]c2c1`, the activation was 12.2%.

In the case of `CCCCC(CC)CNC(=O)CCCCn1c(=O)[nH]c2ccsc2c1=O` (stereo unspecified), the activation is 15.6% (active).

Turning to `CCCNC(=O)CCn1nc(-c2ccccc2)c2ccccc2c1=O`, the activation was 5.25%.

For the compound `COC(=O)[C@]12CCCCC=C1N(Cc1ccc3c(c1)OCO3)C(=O)[C@H](CC(=O)N1CCOCC1)C2`, the activation was 2.87%.

With `CCc1nc2c(OCCc3cccc(OC)c3)cccn2c1N(C)C(=O)c1ccc(C)cc1`, the activation was -1.71%.

Consider `CC(C)COC(=O)n1c(=O)oc2ccc(S(=O)(=O)N3CCCCC3)cc21`, for which the activation is 0.93%.

With `CCn1nnc(NC(=O)c2c(OC)cccc2OC)n1`, the activation was -1.47%.

As for `O=C(O)C1C2C=CC(O2)C1C(=O)Nc1ccccn1` (stereo unspecified), the activation is -3.53%.

As to `O=C(c1ccco1)N1CCN(Cc2cccc(C(F)(F)F)c2)CC1`, the activation was 11.3%.

With `Cc1ccc(NC(=O)CN(C)Cc2ccc(F)cc2)c([N+](=O)[O-])c1`, the activation is 1.68%.

`Cc1cccc(NC(=O)c2cc(S(=O)(=O)N3CCC4(CC3)OCCO4)ccc2F)c1`: the activation was -2.45%.

As for `C=C1C(=O)OC2C1CCC(C)=CCCC1(C)OC21` (stereo unspecified), the activation is 17.6% (active).

For the compound `Cc1ccc(S(=O)(=O)/N=C(\N)c2ccc(F)cc2)cc1`, the activation is 0.59%.

As for `O=C(NCc1ccccc1CN1CCCC1)C1CCN(S(=O)(=O)c2ccc(Cl)cc2)CC1`, the activation is -12.7%.

Take `COc1ccccc1NC(=O)c1ccc(N2CC3CC(C2)c2cccc(=O)n2C3)c(NC(=O)c2cccnc2)c1` (stereo unspecified): the activation was 3.35%.

For `CC1=NCCN1S(=O)(=O)c1cccc([N+](=O)[O-])c1`, the activation is -2.76%.

For the compound `CNCC(O)c1ccc(O)c(O)c1` (stereo unspecified), the activation was 26.5% (active).

Turning to `O=C(Cc1ccccc1)n1nc(-c2ccccc2)nc1NCc1ccco1`, the activation is 17.4% (active).

Turning to `O=C(c1ccc(NS(=O)(=O)c2ccc3[nH]c(=O)[nH]c3c2)cc1)N1CCCCC1`, the activation is 2.95%.

For the compound `COCCCn1cc(CN2CC(N(C)C)CS2(=O)=O)nn1` (stereo unspecified), the activation was 5.48%.

In the case of `CCCNC(=O)C1(C)CCN1C(=O)C1(c2ccccc2)CC1` (stereo unspecified), the activation was -0.58%.

With `COc1ccc(/C(O)=C2/C(=O)C(=O)N(c3nc(C)c(C)s3)C2c2ccco2)cc1` (stereo unspecified), the activation was 0.59%.

As for `Cc1nc2ccccc2nc1CC(O)(c1ccccc1)c1ccccc1`, the activation is 1.95%.

On to `COc1ccc(C(C)(C)C)cc1NC(=O)CCN1C(=O)C2CCCCC2C1=O` (stereo unspecified), for which the activation is -4.43%.

Consider `O=C(COc1ccc2c(c1)CCC2)N1CCN(c2ccc(F)cc2)CC1`, for which the activation is -4.42%.

With `C/C(=N\NC(=O)CSc1nc2ccccc2c(=O)n1-c1ccccc1C)c1cccs1`, the activation is -1%.

As to `CC(Nc1ccccc1)c1cccnc1` (stereo unspecified), the activation was 18.4% (active).

Consider `NC(=O)c1ccc(CN2CCC(Cc3ccccc3)CC2)cc1`, for which the activation is -5.52%.

For `O=c1oc(-c2ccco2)nc2sc3c(c12)CCCCC3`, the activation is -3.64%.

`O=C(O)C1C2C=CC(O2)C1C(=O)NCCc1cccc(Cl)c1` (stereo unspecified): the activation is 21.1% (active).

On to `CN(C(=O)c1ccc(NC(=O)Cc2cccc(NC(=O)C3CCN(C(=O)c4ccccc4)CC3)c2)cc1)C1CC1`, for which the activation was -6.22%.

With `CCCCn1nc(C(=O)Nc2cccc(C(=O)NC3CC3)c2)c2ccccc2c1=O`, the activation was 2.3%.

`Cc1ccc(CN2CCN(/N=C/c3ccco3)CC2)c(C)c1`: the activation was -2.05%.

As to `CCn1c(SCC(=O)N/N=C/c2ccccc2OCC(=O)O)nnc1-c1ccc(C(C)(C)C)cc1`, the activation is 6.89%.

For `CCc1ccccc1NC(=O)CCOc1ccccc1`, the activation was 1.35%.

As for `CC(=O)NS(=O)(=O)c1ccc(NC(=O)C2C3C=CC(C3)C2C(=O)O)cc1` (stereo unspecified), the activation was 2.61%.
